Arbovirus anti = antivirals against arbovirus infection; arbovirus infection cell-based antiviral screen; inhibition, % at 10 µM; 0.37% of 200,000 active; in the data active means inhibition above about 30%
Hsp70 activator = Hsp70 transcriptional activation, primary screen; HeLa Hsp70 promoter luciferase reporter, luminescence; scaled: vehicle 0, proteasome-inhibitor control 100%; activation, % at 10 µM; 0.04% of 200,000 active;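 active means activation above the mean across all tested compounds plus 3 SD, cutoff set per campaign, cut at about 5.5% in these data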;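 further: 100% = MG132 at 30 µM as the positive control and 0% = DMSO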
Efa HMGR inh = E. faecalis class II HMG-CoA reductase inhibition; inhibition, % at 10 µM; 0.41% of 190,000 active; purified E. faecalis HMGR, NADPH absorbance 340 nm kinetic;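 active means inhibition above a set limit, the median over all tested compounds plus 3 SD, cut at about 9.5% in these data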;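 further: enzyme runs in reverse so mevalonate oxidation gives rising NADPH absorbance; 0% = complete reaction with DMSO and 100% = background rate lacking mevalonate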
Wee1 stabilizer = human Wee1 degradation inhibition, primary screen | P30291 | HeLa Luc-Wee1K328M stability, luciferase luminescence; 100% = proteasome inhibitor MG132 effect | reporter increase, % at 5 µM | 1.2% of 220,000 active | AID 1321;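 active means activation above the mean of all tested compounds plus 3 SD, set per screening run, cut at about 8.8% in these data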;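 further: cells exposed to compound for 20 h before luminescence read; 0% = DMSO alone and 100% = MG132 at 30 µM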
Target sequence (P30291 whole entry K328M): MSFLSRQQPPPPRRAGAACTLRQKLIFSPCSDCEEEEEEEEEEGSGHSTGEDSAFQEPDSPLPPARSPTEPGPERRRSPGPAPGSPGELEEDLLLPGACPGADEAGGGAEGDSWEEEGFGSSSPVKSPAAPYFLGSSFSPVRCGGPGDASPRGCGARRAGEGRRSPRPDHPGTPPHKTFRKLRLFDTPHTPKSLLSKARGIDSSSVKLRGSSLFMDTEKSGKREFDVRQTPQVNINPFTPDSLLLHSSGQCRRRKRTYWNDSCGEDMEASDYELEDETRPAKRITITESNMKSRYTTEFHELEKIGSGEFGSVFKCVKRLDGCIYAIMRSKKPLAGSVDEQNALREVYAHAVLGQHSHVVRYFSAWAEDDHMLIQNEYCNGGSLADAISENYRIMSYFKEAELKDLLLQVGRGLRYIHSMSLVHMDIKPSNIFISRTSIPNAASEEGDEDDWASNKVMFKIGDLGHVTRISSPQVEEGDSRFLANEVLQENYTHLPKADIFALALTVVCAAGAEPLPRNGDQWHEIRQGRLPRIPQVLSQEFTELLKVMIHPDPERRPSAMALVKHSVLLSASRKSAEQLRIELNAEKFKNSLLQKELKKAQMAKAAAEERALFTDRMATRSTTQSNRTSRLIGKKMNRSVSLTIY
PKD1 inh = PKD1 (human) kinase inhibition; AID 797; 0.056% of 200,000 active; Q15139; PKD1 kinase fluorescence polarization assay; inhibition, % (test concentration not listed); in the data active means inhibition above about 50%
Numbers without * were called inactive; . = not tested or not shown. This is a sample that favours compounds with a hit; in the whole collection about 2% have one here.

SMILES | Arbovirus anti | Hsp70 activator | Efa HMGR inh | Wee1 stabilizer | PKD1 inh
O=C(CCSc1ccccc1)Nc1nnc(-c2ccccc2)o1 | -2.7 | 0.0 | -0.6 | 1.5 | -1.8
CCOc1ccc(NC2c3ccccc3C(=O)N2Cc2ccc3c(c2)OCO3)cc1 (configuration not stated) | -7.6 | 0.1 | -3.0 | -1.4 | -0.3
COc1ccc2cc(C3C(C#N)=C(N)OC(C)=C3C(C)=O)c(Cl)nc2c1 (configuration not stated) | -1.3 | -0.3 | -6.9 | 9.0* | -0.5
COC(=O)CC1C(=O)NCCN1C(=S)NC(=O)c1sc2ccccc2c1Cl (configuration not stated) | 5.2 | 1.1 | 0.5 | 10.3* | -8.7
c1ccc(OCCSc2nc3ccccc3[nH]2)cc1 | -2.8 | -0.1 | 13.0* | -0.3 | -10.5
O=C(O)CC/C(=C\c1ccc(N2CCCC2)c([N+](=O)[O-])c1)c1nc2ccccc2s1 | 53.7* | -0.2 | -12.8 | 4.3 | -0.3
CN(C)c1nnnn1-c1ccccc1Oc1ncc(C(F)(F)F)cc1Cl | 13.2 | -0.2 | 1.7 | -0.5 | 5.0
CCOC(=O)c1c(-c2ccccc2)csc1NC(=O)c1nn(CC)cc1Br | 25.3 | -0.1 | 0.9 | 1.2 | -0.5
COc1ccc(/C=C(/C#N)S(=O)(=O)c2ccc(C)cc2)cc1 | 0.5 | -0.6 | 39.8* | -0.5 | 6.7
Cc1cc(NC(=O)CCC(=O)N(Cc2ccco2)C(C(=O)NCC2CCCO2)c2ccncc2)no1 (configuration not stated) | -0.3 | -0.2 | -3.3 | 1.2 | 74.3*
O=C1NC(=O)/C(=C/C(=O)N2CCOCC2)S1 | -3.7 | -0.2 | 13.5* | 0.0 | 1.0
CC(C)CC(C(=O)NC(C)(C)C)N(CC1CCCO1)C(=O)c1snc(C(N)=O)c1N (configuration not stated) | -3.9 | -0.1 | -2.2 | -1.9 | -1.7
O=C(O)CSc1nnc(CNc2cccc(C(F)(F)F)c2)n1Cc1ccco1 | 33.5* | -0.3 | -6.7 | 2.5 | -6.0
CC(=O)CCn1cc([N+](=O)[O-])nc1C | . | . | . | -1.0 | .
CC(C)C1N=C(c2ccc3c(c2)OCO3)CC(c2ccccc2O)N1 (configuration not stated) | -37.8 | -0.5 | -0.5 | 9.4* | -5.7
O=C(N/N=C/c1ccc(Br)s1)c1ccc([N+](=O)[O-])cc1 | 6.8 | -0.1 | 0.2 | 9.0* | -0.7
COc1cc(C2NC(=S)NC(C)=C2C(=O)Nc2ccc(C)cc2)ccc1O (configuration not stated) | 0.7 | 0.3 | -1.6 | 0.3 | -5.7
C/C(=N\NC(=O)c1n[nH]c2c1CCC2)c1ccco1 | . | . | . | 9.3* | .
C[C@@H]1NC(=O)c2cc([N+](=O)[O-])cc(I)c2OCC[C@@H](C(=O)NC(CC(=O)O)C(N)=O)NC(=O)[C@H](CCC(=O)O)NC1=O (some centres not stated) | -1.0 | 0.0 | -4.1 | 0.1 | -2.7
CCCC1=NN2C(=N)/C(=C\c3cc(C)n(Cc4ccccc4)c3C)C(=O)N=C2S1 | . | . | . | -1.6 | .
S=C(NCc1ccc(Cl)cc1Cl)Nc1ccccc1 | -36.0 | -0.5 | 0.2 | 0.8 | -8.2
COc1cc(OC)cc(C(=O)N[C@H](C(=O)OCC(=O)Nc2ccc(F)c(F)c2)C(C)C)c1 | 0.6 | -0.6 | -2.6 | -1.9 | 12.4
O=C(Cc1n[nH]c(=O)c2ccccc12)NCc1ccccn1 | 14.2 | 0.0 | 10.4* | -2.2 | 3.4
COC(=O)c1ccc(NC(=O)Nc2ccc(F)cc2)cc1 | 7.2 | -0.3 | -2.4 | -0.6 | -16.1
CCNc1nc(N)c(C(=O)c2ccc(Cl)s2)s1 | 16.8 | 0.5 | -2.7 | 10.3* | -7.1
SMILES | Arbovirus anti | Hsp70 activator | Efa HMGR inh | Wee1 stabilizer | PKD1 inh
COc1ccc(S(=O)CC(=O)Nc2ccccc2Cl)cc1 (configuration not stated) | 5.4 | -0.1 | 1.0 | 9.7* | -2.3
O=C(CCl)NC1(C(F)(F)F)C(=O)Nc2c1c(=O)[nH]c(=O)n2-c1ccccc1 (configuration not stated) | . | . | . | 3.5 | .
CSc1ccccc1C(=O)NCc1ccc(C)cc1 | -4.2 | -0.3 | -2.4 | -2.7 | 0.8
CC12CCC(C(=O)N(CSC(=S)N/N=C\c3ccccc3O)C1=O)C2(C)C (configuration not stated) | -8.3 | 0.3 | 9.9* | -1.8 | 7.0
COc1ccc(C2=Nc3cccc4cccc(c34)N2)cc1 | -2.5 | -0.1 | 2.0 | -0.3 | 8.4
COc1cc(C=O)ccc1OCCCOc1ccc([N+](=O)[O-])cc1 | 10.7 | 0.0 | -7.9 | 9.9* | -3.9
COC(=O)c1ccc(NC(=O)CN(C)Cc2cccc(F)c2)cc1 | 7.7 | -0.1 | 10.6* | -2.6 | -9.0
N#Cc1ccsc1NC(=O)CN1CCN(S(=O)(=O)c2ccccc2C(F)(F)F)CC1 | -4.5 | -0.3 | -2.2 | 1.3 | 11.1
CCN(CC)c1ccc(C(=O)OCC(=O)Nc2cccc(S(=O)(=O)NC3=NCCCCC3)c2)cc1 | -19.6 | -0.5 | 0.1 | -1.6 | 4.5
CCC(C(=O)NC1CCCCC1)N(Cc1cccs1)C(=O)c1snc(C(N)=O)c1N (configuration not stated) | 0.4 | -0.1 | -2.9 | 9.8* | -9.4
CC(=O)c1nnn(-c2ccc([N+](=O)[O-])cc2)c1C | 3.2 | 0.2 | 4.1 | 0.8 | -1.1
CCc1nnc(NS(=O)(=O)c2ccc(NC(=O)COc3ccc4ccccc4c3)cc2)s1 | 42.3* | -0.3 | 1.3 | -3.6 | -7.0
CCC(C)(C)C(=O)Nc1cc([N+](=O)[O-])ccc1Cl | -3.0 | -0.3 | 0.1 | 3.2 | -4.2
OC(c1ccccc1)C1CN(Cc2ccccc2)CCC1(O)c1ccccc1 (configuration not stated) | 32.6* | -0.3 | 0.6 | 0.4 | -0.7
Cc1ccccc1S(=O)(=O)N(CC(O)CN1C(=O)NC(C)(C)C1=O)c1ccccc1 (configuration not stated) | . | . | . | 3.3 | .
CCCNC(=O)c1noc2c1CCc1cc(OC)ccc1-2 | -1.1 | 0.2 | -2.9 | 10.3* | 8.6
C=CCn1c(CNC(=O)c2cccs2)nnc1SCc1ccc(Cl)cc1Cl | 62.9* | -0.4 | 4.5 | -2.8 | -6.4
O=C(N/N=C\C=C\c1ccc2c(c1)OCO2)C1COc2ccccc2O1 (configuration not stated) | -15.6 | 0.0 | -4.8 | 9.3* | -6.4
O=C(CSc1ccc2c(c1)OCCO2)Nc1ccc(Cl)cn1 | -6.5 | 0.0 | -2.6 | 11.0* | -14.3
O=C(O)c1ccc2[nH]c3c(c2c1)CSCC3 | 30.8* | 1.1 | 0.1 | -0.6 | 1.5
O=c1cc(NCCO)c2ccccc2o1 | 1.2 | -0.2 | -4.8 | 1.2 | 1.6
COc1ccc(/C(N)=N/O)c(OC)c1 | 2.8 | -0.1 | -0.6 | -0.6 | -0.8
C=CCn1cnc2c(nnn2-c2cc(C)cc(C)c2)c1=O | -0.1 | -0.2 | -3.3 | 0.2 | 0.1
Cc1cccc(C)c1OCC(=O)Nn1c(=O)[nH]c2ccccc2c1=O | -1.9 | 0.2 | 10.7* | -0.1 | -2.4
COc1ccc2nc(N3CCCC3)c(C#N)cc2c1 | -1.0 | 0.0 | 3.2 | 8.9* | -5.6
COCc1cc(C)n(CC(=O)OC)c(=O)c1C#N | 17.9 | -0.1 | 13.6* | -2.0 | -2.4
CCCCCCc1cc2cc(C(N)=O)c(=N)oc2cc1O | -35.8 | 0.3 | 2.4 | -0.8 | 3.0
CCOC(=O)c1ccc2nc(Nc3nc4ccc(F)cc4s3)sc2c1 | 1.0 | -0.6 | -5.6 | 0.6 | -10.9
